We go through three compounds from PubChem BioAssay (NCATS).

Results filed as inconclusive are left out. The source made the active and inactive calls. Calls follow the shape of the dose curve; as a rule, active = well fitted cell-killing curve with a large enough effect; inconclusive = small, poorly fitted or top-dose-only effect, or effect the other way; inactive = no such curve, though single readings can be large or run the other way.
Potency is read from the fitted curve at half-maximal effect.

This assay can be described thus: Viability qHTS for spleen associated tyrosine kinase inhibitor (SYKi) drug resistant MV4-11 cells (AID 1963824). Also: nearly all actives have a fitted effect of over 35% in size. The following applies: SYKi-resistant MV4-11 viability, CellTiter-Glo, 72 h; series mostly up to 45 µM. An excerpt:
Department of Medicine, Hematology/Oncology
University Hospital Frankfurt, Germany.
Trials have shown promising clinical activity of the selective SYK inhibitor entospletinib in patients with high expressing HOXA9/MEIS1 acute leukemias. As the development of resistance mechanisms is a common problem in the use of targeted drugs, we performed a chemical library screen to identify drug sensitivities in SYK inhibitor resistant AML cells. […] Glucocorticoids are potent immunosuppressants which work in part by inhibiting the transcription of cytokine genes.
Described herein is a viability screen to look for activity in the SYK inhibitor drug resistant cell line against four NCATS compound libraries (MIPE 5.0, NPC, NPACT, and Kinase) totaling 11372 compounds. Active hits were reacquired for confirmation and further secondary assay testing.
SEQUENCE No. (e.g., 1, 2, 3, etc.); […] (e.g., Cells, Incubation, Reagent, etc.); VALUE; DESCRIPTION.
1; Media; 2uL; white, solid-bottom Corning assay plate.
2; Compounds; 23nL; Echo acoustic dispenser.
3; Cell; 5uL; 500 cells per well.
4: Incubation; 72hr; 37 C, 5% CO2, 95% humidity.
5; Reagent; 3uL; CellTiter-Glo reagent (Promega).
6; Incubation; 10min; room temperature.
7; Detection; Luminescence; ViewLux plate reader (PerkinElmer).
NOTES (numbers refer to Sequence numbers above
1. Quantitative high-throughput screening (qHTS) of small molecule compounds was conducted on drug resistant SYKi MV4-11 cell line.
2. Twenty-three nanoliter of small molecule compounds were added to each assay plates using the Echo acoustic dispenser (Beckman Coulter).
3. Cells were seeded into the assay plates at a final density of 500 cells in 5uL of media per well using the Multidrop Combi dispenser.
4. Plates were covered with stainless steel gasketed lids and incubated for 72 hours at standard cell culture conditions.
5. Viability was assessed by adding 3uL of CellTiter-Glo detection reagent (Promega).
6. Plates were covered with gasket lids and incubated for 10 minutes at room temperature.
7. Luminescence was measured on a ViewLux plate reader (PerkinElmer).
(In general: qHTS replaces the single test concentration by a dilution series.)
Take `Nc1ccn(CC(CO)OCP(=O)(O)O)c(=O)n1` (stereo not drawn): the Potency entry was “inactive”.

`CC1(C)CC[C@]2(NC(=O)C(C)(F)F)CC[C@]3(C)[C@H](C(=O)C=C4[C@@]5(C)C=C(C#N)C(=O)C(C)(C)[C@@H]5CC[C@]43C)[C@@H]2C1`: the Potency is 2.63 µM (active).

With `COC(=O)[C@]12CCC(C)(C)C[C@H]1[C@H]1C(=O)C=C3[C@@]4(C)C=C(C#N)C(=O)C(C)(C)[C@@H]4CC[C@@]3(C)[C@]1(C)CC2`, the Potency was 2.63 µM (active).
